Experimental data: PubChem BioAssay
Active and inactive are the calls of the source.

Key:
[1] = target: Albumin (Bos taurus) (UniProt P02769); assay: bovine serum albumin binders on microarray, profiling panel, artefact control for SMM control protein annotation, biochemical, small-molecule microarray, Alexa647 label, 635/667 nm fluorescence (AID 1118); details: BSA-A647 binding, fluorescence 635 nm, higher = more signal;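 also: score merges 667 nm emission intensity and signal-to-noise per printed compound spot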
Sequence of Albumin (Bos taurus) (P02769 whole entry, looked up): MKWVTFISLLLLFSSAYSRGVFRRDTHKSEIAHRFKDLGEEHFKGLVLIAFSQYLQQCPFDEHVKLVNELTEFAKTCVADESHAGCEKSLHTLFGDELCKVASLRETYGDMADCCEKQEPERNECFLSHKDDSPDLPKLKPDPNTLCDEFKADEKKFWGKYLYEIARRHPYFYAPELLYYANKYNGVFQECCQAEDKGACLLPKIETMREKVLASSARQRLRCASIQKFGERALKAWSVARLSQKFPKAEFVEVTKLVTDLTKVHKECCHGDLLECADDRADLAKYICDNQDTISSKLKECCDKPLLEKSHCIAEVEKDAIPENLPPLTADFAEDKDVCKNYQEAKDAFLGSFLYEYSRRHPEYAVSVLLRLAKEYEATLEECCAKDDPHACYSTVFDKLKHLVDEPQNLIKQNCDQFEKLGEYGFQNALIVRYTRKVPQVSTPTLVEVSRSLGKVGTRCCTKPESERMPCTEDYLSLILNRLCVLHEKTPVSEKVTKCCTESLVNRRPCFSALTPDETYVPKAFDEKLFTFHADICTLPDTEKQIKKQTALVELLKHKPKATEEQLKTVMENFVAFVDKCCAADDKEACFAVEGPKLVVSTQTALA

[2] = small-molecule microarray binders of probe aXIP, primary screen, biochemical, NeuroSMM set, 635/667 nm fluorescence (AID 1119); details: higher = more signal, called active from +8 up or from −8 down;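 also: probe is the protein aXip251-270 applied at 1 µg/mL to compound-printed slides; binding of probe to printed compounds measured as 667 nm fluorescence plus signal to noise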
[3] = small-molecule binders of probe aNOTCH3, primary screen, biochemical, small-molecule microarray, 635/667 nm fluorescence (AID 1120); details: higher = more signal;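 also: probe is a biotin-tagged antibody raised against NOTCH3 rather than NOTCH3 protein; score merges spot fluorescence near 667 nm with spot signal to noise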
[4] = small-molecule binders of probe aNOTCH2, primary screen, biochemical, small-molecule microarray, 635/667 nm fluorescence (AID 1121); details: higher = more signal;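 also: score merges feature fluorescence read at 667 nm with its signal to noise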
[5] = target: Carbonic anhydrase 2 (Homo sapiens) (UniProt P00918); assay: CAII small-molecule binders, profiling panel, biochemical, small-molecule microarray, Alexa647-labelled CAII (AID 1122); details: CAII-A647 binding fluorescence, higher = more signal
[6] = COS7 lysate on small-molecule microarray, probe aHis, 635 nm (AID 1123); details: COS7 cell lysate, fluorescence, higher = more signal;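 also: z-score combines 667nm fluorescence intensity with signal-to-noise per printed compound spot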
[7] = compound binding in COS7 lysate, probe aLAP1, primary screen, cell lysate, small-molecule microarray (AID 1124); details: probe aLAP1, fluorescence, higher = more signal;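 also: lysate comes from COS7 cells expressing LAP1 and is applied at 0.3 µg/mL; score merges spot fluorescence near 667 nm with signal-to-noise over triplicate slides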
[8] = test system: Sam68 (KHDRBS1); assay: Sam68 small-molecule binders, primary screen, biochemical, small-molecule microarray, 635 nm fluorescence (AID 1125); details: small-molecule microarray binding, higher = more signal;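 also: score merges 667 nm channel intensity with signal to noise over triplicate slides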
[9] = test system: Chordin-like protein 2 (CHRDL2); assay: CHRDL2 small-molecule binders, primary screen, biochemical, small-molecule microarray, 635 nm fluorescence (AID 1126); details: small-molecule microarray binding, fluorescence 635 nm; higher = more signal;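 also: printed compound slides probed with Chrdl2 protein at 4 µg/mL for 1 h at 4 C; score merges 667 nm emission intensity with signal to noise over three replicate slides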
[10] = target: Concanavalin-A (Canavalia ensiformis) (UniProt P02866); assay: ConA small-molecule binders, primary screen, artefact control for SMM control protein annotation, biochemical, small-molecule microarray, Alexa647 label, 635 nm (AID 1127); details: ConA-A647 binding fluorescence, higher = more signal;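 also: z combines 667 nm emission intensity with signal-to-noise across three replicate slides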
Sequence of Concanavalin-A (Canavalia ensiformis) (P02866 whole entry, looked up): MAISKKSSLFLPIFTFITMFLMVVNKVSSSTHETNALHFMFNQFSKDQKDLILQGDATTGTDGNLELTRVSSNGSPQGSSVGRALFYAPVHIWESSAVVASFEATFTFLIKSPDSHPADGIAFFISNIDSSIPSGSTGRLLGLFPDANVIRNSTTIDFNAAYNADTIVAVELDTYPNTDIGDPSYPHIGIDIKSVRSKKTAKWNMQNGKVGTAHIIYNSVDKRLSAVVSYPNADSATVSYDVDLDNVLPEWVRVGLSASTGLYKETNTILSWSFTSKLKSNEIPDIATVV

Row | SMILES | composite z-score [1] | composite Z-score [2] | composite z-score [3] | composite z-score [4] | composite z-score [5] | composite z-score [6] | composite z-score [7] | composite z-score [8] | composite z-score [9] | composite z-score [10]
1 | C=C(/C(=C/C[C@H](OC(=O)c1ccncc1)c1ccc(OCCO)cc1)c1cc(C(=O)OC)ccc1OC)C(C)C | 0.605 | -0.0856 (inactive) | -0.0362 | -0.135 | 0.514 | 1.15 | 0.284 | 0.516 | -0.0985 | 0.985
2 | C=CCNC(=O)[C@H]1[C@@H]2C(=O)O[C@@H](c3ccccc3)[C@@H](c3ccccc3)N2[C@@H](c2ccc(O)cc2)[C@]12C(=O)Nc1ccc(C#CCCO)cc12 | 0.138 | -0.157 (inactive) | -0.112 | -0.198 | 0.656 | -0.0099 | 0.75 | -0.319 | -0.559 | -0.065
3 | C=C(CCCC)/C(=C/C[C@H](OC(=O)c1ccncc1)c1ccc(OCCO)cc1)c1cc(C(=O)OC)ccc1OC | -0.0215 | 0.219 (inactive) | 0.167 | -0.14 | 0.644 | 0.774 | 0.354 | 0.59 | -0.257 | 0.363
4 | O=C1OCCC=C[C@H]2OC34C=CCN(Cn5nnc6ccccc65)C(=O)[C@H]3N(CCO)C(=O)[C@@H]4C12 (stereo not given in full) | 0.995 | 0.6 (inactive) | -0.475 | -0.227 | 0.866 | -0.403 | -0.38 | -0.75 | -1.75 | -1.75
5 | CCCNC(=O)[C@@H]1c2ccccc2C(=O)N(Cc2ccccc2OC)[C@H]1c1ccc(CO)cc1 | 0.735 | -0.228 (inactive) | -0.0573 | -0.0966 | 0.604 | 1.83 | 0.614 | 1.1 | -0.0218 | 0.748
6 | COc1ccc([C@H]2C[C@H]3C(I)=C[C@@H]2C(=O)[C@]32CO2)cc1 | -0.63 | -0.617 (inactive) | 0.0242 | -0.156 | -0.267 | -0.442 | -0.154 | -0.889 | 0.189 | -0.0546
7 | C=CCN1C(=O)[C@]2(O[C@H](CCO)[C@@H]([Si](C)(C)c3ccc(OC)cc3)[C@@H]2C)c2cc(N(C=O)c3ccccc3)ccc21 | 0.0925 | 0.111 (inactive) | -0.0967 | -0.0315 | 0.561 | 0.225 | 0.398 | 0.518 | -0.0095 | 0.497
8 | COc1cc2c(cc1OC)CN(C(=O)[C@H]1[C@@H]3C(=O)O[C@@H](c4ccccc4)[C@@H](c4ccccc4)N3[C@@H](c3ccccc3OCCO)[C@]13C(=O)Nc1ccc(C#CCCO)cc13)CC2 | 0.766 | 0.397 (inactive) | 0.0268 | -0.118 | 0.383 | 0.935 | -0.0376 | 1.33 | 0.579 | 1.11
9 | N#Cc1ccc(C(O)C2C=CC3C(=O)N(c4ccccc4)C(=O)C3N2Nc2ccccc2F)cc1 (stereo not given) | 1.01 | -0.187 (inactive) | 0.173 | -0.0771 | 0.675 | 1.99 | 0.555 | 0.864 | -0.284 | 0.883
10 | O=C1O[C@@H](c2ccccc2)[C@@H](c2ccccc2)N2[C@@H](c3ccccc3OCCO)[C@]3(C(=O)Nc4ccc(C#CC5(O)CCCCCC5)cc43)[C@@H](C(=O)N3CCN(c4ncccn4)CC3)[C@H]12 | 0.287 | 0.276 (inactive) | -0.0416 | -0.131 | 0.398 | 1.47 | 0.795 | 1.21 | 0.183 | 1.02
11 | CC(C)CN1C(=O)[C@@]2(c3ccc([N+](=O)[O-])cc3)CC(=O)N(C3CCCCC3)[C@@H]2c2ccc(CO)cc21 | -0.124 | 0.659 (inactive) | -0.357 | -0.0241 | 0.77 | -0.335 | 0.73 | -0.859 | -1.91 | -0.895
12 | CCCC[C@@H]1C[C@H]1[C@@H](NC(=O)c1cccnc1)c1ccc(Cl)cc1 | -1.41 | -0.29 (inactive) | -0.429 | -0.185 | -0.404 | 0.878 | -0.271 | -1.27 | -1.95 | -2.03
13 | CC(c1ccccc1)C(O)C1C=CC2C(=O)N(c3ccccc3)C(=O)C2N1Nc1ccccc1 (stereo not given) | 1.01 | 0.304 (inactive) | 0.298 | -0.112 | 0.493 | 3.12 | 0.426 | 1.34 | -0.298 | 1.11
14 | COC(=O)[C@]1(Cc2ccccc2)N=C(c2ccc(OCCCO)cc2)O[C@@H]1c1ccccc1N=[N+]=[N-] | 0.165 | -0.181 (inactive) | -0.0391 | -0.122 | 0.279 | 1.59 | 0.209 | 0.3 | 0.315 | 0.666
15 | O=C(O)[C@H](Cc1ccccc1)n1cc(-c2ccccc2)nn1 | 0.0644 | 0.52 (inactive) | -0.0313 | -0.164 | 0.155 | -0.065 | 0.277 | 0.187 | 0.238 | 0.362
16 | [N-]=[N+]=NCc1ccccc1[C@@H]1OC(c2ccc(OCCCO)cc2)=N[C@]1(CCS(=O)(=O)c1ccccc1)C(=O)N1CCCCC1 | 0.997 | -0.228 (inactive) | 0.739 | -0.124 | 0.754 | 2.85 | 0.475 | 1.29 | -0.59 | 1.17

Row | SMILES | composite z-score [1] | composite Z-score [2] | composite z-score [3] | composite z-score [4] | composite z-score [5] | composite z-score [6] | composite z-score [7] | composite z-score [8] | composite z-score [9] | composite z-score [10]
17 | O=C(NCc1ccccc1)[C@@H]1c2ccccc2C(=O)N(C2Cc3ccccc3C2)[C@H]1c1ccc(CO)cc1 | 0.0732 | 0.0702 (inactive) | 0.0711 | -0.0249 | 0.767 | 1.35 | 0.0541 | 0.958 | -0.357 | 0.899
18 | CC(=O)Nc1cc(Br)ccc1C(=O)NCc1ccccc1 | 0.744 | -0.34 (inactive) | -0.0311 | -0.123 | 0.23 | 1.18 | -0.458 | 0.494 | -0.141 | 0.811
19 | O=C1NC(=O)C2C1C=CC(C(O)c1ccc(I)cc1)N2Nc1ccc(Cl)cc1Cl (stereo not given) | 0.99 | -0.234 (inactive) | 0.387 | 0.127 | 0.404 | 1.61 | 0.943 | 1.22 | -0.776 | 1.09
20 | CC(C)CCC[C@@H](C)[C@H]1CC[C@@]2(C)C3=C(CC[C@]12C)[C@@]1(C)CC[C@H](OC(=O)c2ccc(C(F)(F)F)nc2)C(C)(C)C1CC3 (stereo not given in full) | 0.326 | -0.0967 (inactive) | -0.111 | -0.17 | -0.0684 | 0.493 | 0.0819 | 0.42 | 0.827 | 0.311
21 | COCCCNC(=O)[C@@H]1c2ccccc2C(=O)N(Cc2ccccc2)[C@H]1c1ccc(CO)cc1 | 0.405 | 0.59 (inactive) | 0.235 | 0.13 | 0.787 | 1.48 | 1.1 | 0.814 | 0.634 | 0.458
22 | COC(=O)[C@@]1(Cc2ccccc2)[C@H]2c3cc(C(=O)N4CCCC4)n(Cc4c(CO)[nH]cc(C)c4=O)c3C[C@H]2CN1C(=O)c1ccccc1 | 0.677 | -0.0461 (inactive) | 0.0076 | 0.154 | 0.701 | 2.64 | 1.32 | 0.109 | -0.174 | 0.0417
23 | CO[C@H]1O[C@H](CO)[C@@H](OC(=O)Nc2ccccc2)[C@@H]2OC(=O)[C@@H](Cc3ccc4ccccc4c3)C/C=C/C[C@H](Cc3ccc4ccccc4c3)C(=O)O[C@@H]12 | 0.615 | 1.08 (inactive) | -0.0371 | -0.146 | 0.324 | 1.38 | 0.313 | 1.21 | 0.34 | 0.983
24 | O=C1C2C=CC(C(O)C=Cc3ccc([N+](=O)[O-])cc3)N(n3cnnc3)C2C(=O)N1Cc1ccccc1 (stereo not given) | 0.235 | 0.263 (inactive) | 0.177 | 0.02 | 0.66 | 1.38 | 1.04 | 1.19 | 0.682 | 0.876
25 | CCCCN1CC=CC23O[C@@H]4C=CCCOC(=O)C4[C@H]2C(=O)N(CCCCCO)[C@@H]3C1=O (stereo not given in full) | 0.438 | 0.251 (inactive) | -0.297 | -0.132 | 0.861 | -0.0221 | -0.327 | -0.444 | -0.882 | -0.131
26 | COc1ccc(NC(=O)O[C@H]2[C@H](OC(=O)c3cc4ccccc4[nH]3)[C@@H](OC(=O)c3cc4ccccc4[nH]3)[C@@H](OC)O[C@@H]2CO)cc1 | 0.144 | 0.561 (inactive) | -0.235 | -0.0404 | 0.541 | 1.24 | 0.614 | 0.156 | -0.113 | -0.586
27 | OCC1C=C(/C=C/c2ccccc2)CN1Cc1ccccc1Br (stereo not given) | 0.718 | 0.466 (inactive) | 0.0694 | -0.0877 | 0.287 | 0.672 | -0.0831 | 1.01 | 0.402 | 0.94
28 | CC(=O)NCCCC[C@@H]1NC(=O)[C@H]2C[C@@H](C(=O)NCCCCCNC(=O)CS)[C@@H](c3ccc(O)cc3)N2C1=O | -0.16 | -0.249 (inactive) | -0.136 | -0.133 | 0.704 | 1.07 | -0.269 | 0.338 | -0.105 | 0.509
29 | COC(=O)c1c(CC[C@@H](CO)NC(=O)N[C@@H](Cc2ccccc2)Cn2cc(-c3ccccn3)nn2)oc(C(=O)N2CCOCC2)c1C(=O)OC | 0.15 | 0.255 (inactive) | 0.0562 | -0.0928 | 0.696 | 0.0795 | -0.425 | -0.23 | -0.488 | -0.376
30 | CCCC=C(CCC)[C@@H](NC(=O)OCC(C)C)c1ccccc1 | 0.923 | -0.254 (inactive) | 1.03 | -0.0141 | 0.611 | 1.6 | -0.182 | 1.31 | -1.42 | 1.1
31 | COC(=O)[C@@]1(Cc2ccc(F)cc2)[C@H]2c3cc(C(=O)N(C)C)n(Cc4ccc(C)o4)c3C[C@H]2CN1C(=O)c1ccccc1 | -0.373 | 0.444 (inactive) | 1.6 | 0.992 | 0.458 | 3.29 | 1.13 | 0.47 | -0.852 | -1.67
32 | O=C1[C@H]2C=C(Br)[C@H](C[C@@H]2OCCCCCCO)[C@@]12CO2 | -0.699 | 0.926 (inactive) | 0.265 | -0.0064 | -0.382 | -0.469 | 0.206 | -0.733 | 0.0547 | -1.57
